Bioassay records deposited in PubChem BioAssay by National Center for Advancing Translational Sciences (NCATS).
ATXN viability = reduces viability in counter-screen for ATXN expression inhibitors | S2 cells (HEK-293 line with an ATXN2-luciferase reporter) viability, CellTiter-Fluor protease fluorescence, 24 h | Potency, µM (top dose mostly 56.7 µM), actives largely listed as cytotoxic | hit rate 0.49% among 400,000 | AID 651635; further: potency means the concentration at half of the fitted maximal effect; nearly all actives have a fitted effect of over 40% in size
HepG2 tox = counter-screen for TGF-b inhibitors: cytotoxicity in HepG2 cells; HepG2 CAGA-GFP viability, ATP luminescence, 18 h; Potency, µM (highest dose often 46.1 µM), for the others: top-dose activity change, negative = cytotoxicity, usual class: cytotoxic; hit rate 0.76% among 410,000; AID 588856; further: potency means the concentration at half of the fitted maximal effect
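CellTiter-Glo luminescence gave cytotoxicity after 18 hours at 37 degrees C. The cells were HepG2 CAGA-GFP in 1% FBS DMEM, stimulated with 500 pg/mL TGF-beta after compound addition. %Activity was normalised to no-cell wells (complete cell-killing) and DMSO (no toxicity), and curves were fitted and classified.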
Six1-Eya2 blk = blocks human Six1 binding to Eya2; Q15475+O00167; AlphaScreen GST-Six1/His-Eya2 binding, biochemical; stronger effect = lower value; activity change, % (no concentration beside the values); hit rate 0.56% among 360,000; AID 651725; in the data active means activity change below about -65%; inconclusive means mostly about -30% to -63%; further: on the % scale 0 is the no-effect control and ±100 the full control effect
Target sequence (O00167 whole entry, looked up): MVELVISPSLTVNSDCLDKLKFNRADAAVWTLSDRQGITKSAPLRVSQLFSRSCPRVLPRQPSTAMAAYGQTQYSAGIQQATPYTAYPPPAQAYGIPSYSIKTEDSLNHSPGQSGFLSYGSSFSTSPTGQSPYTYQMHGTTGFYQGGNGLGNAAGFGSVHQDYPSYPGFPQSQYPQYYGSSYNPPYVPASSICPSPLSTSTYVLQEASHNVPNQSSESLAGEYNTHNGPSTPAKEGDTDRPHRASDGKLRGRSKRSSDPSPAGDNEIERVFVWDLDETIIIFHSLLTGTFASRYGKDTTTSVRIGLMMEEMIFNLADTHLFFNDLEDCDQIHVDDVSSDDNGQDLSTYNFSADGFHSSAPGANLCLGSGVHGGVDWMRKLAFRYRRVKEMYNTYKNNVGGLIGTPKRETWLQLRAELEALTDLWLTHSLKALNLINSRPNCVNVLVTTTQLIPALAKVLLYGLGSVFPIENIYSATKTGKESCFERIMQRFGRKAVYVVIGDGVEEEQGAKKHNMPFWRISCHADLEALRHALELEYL
Target sequence (Q15475 whole entry, looked up): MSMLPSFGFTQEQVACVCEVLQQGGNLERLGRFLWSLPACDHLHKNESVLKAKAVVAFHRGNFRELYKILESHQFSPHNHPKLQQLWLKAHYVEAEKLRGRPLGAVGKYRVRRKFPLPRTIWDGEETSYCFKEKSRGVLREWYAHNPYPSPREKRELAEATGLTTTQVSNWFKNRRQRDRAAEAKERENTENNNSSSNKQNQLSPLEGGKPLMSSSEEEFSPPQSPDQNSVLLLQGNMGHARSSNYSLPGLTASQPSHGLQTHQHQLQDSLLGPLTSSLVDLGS
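Homogeneous AlphaScreen proximity assay pairing GST-Six1 with His-tagged Eya2 (added as 5X mix: 250 nM and 500 nM) in 50 mM Tris pH 8.0, 300 mM NaCl, 1 mM TCEP. Glutathione donor and nickel acceptor beads; 1 h, 37 °C, dark.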
TGFb inhibitor = inhibitors of TGF-b signaling | HepG2 CAGA-GFP TGF-b/SMAD3 reporter, GFP fluorescence, 18 h; TGF-beta stimulated, 500 pg/mL final | Potency, µM (series often up to 46.1 µM), inactives show top-dose activity, negative = inhibition, actives largely listed as inhibitors | hit rate 1.2% among 410,000 | AID 588855; further: potency means the concentration at half of the fitted maximal effect; on the % scale 0 is the no-effect control and ±100 the full control effect; nearly all actives have a fitted effect of over 65% in size
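TGF-beta reporter screen: HEPG2 CAGA-GFP, 1% FBS, 500 pg/mL TGF-beta final, 18 h; per-cell GFP summed per well; curves fitted and categorized by class.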
ATXN2 expr inh = reduces ATXN2 reporter expression in HEK-293 cells; hit rate 0.72% among 360,000; Potency, µM (highest dose often 57 µM), without a hit: at the highest dose activity change, negative = inhibition, actives largely listed as inhibitors; HEK-293 ATXN2-luciferase reporter, luminescence, 24 h; further: potency means the concentration at half of the fitted maximal effect; on the % scale 0 is the no-effect control and ±100 the full control effect; nearly all actives have a fitted effect of over 55% in size
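qHTS (up to 57 uM final) was run with 24 h compound exposure of reporter cells at 37 °C. Each well was multiplexed: SteadyGlo luminescence measured ATXN2-luciferase expression after a fluorogenic Gly-Phe-AFC viability readout (25 uM final).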
CtBP-E1A blk = CtBP/E1A binding inhibition; AlphaScreen GST-E1A/His-CtBP binding, 1536-well; stronger effect = lower value; activity change, % (no concentration beside the values); hit rate 0.49% among 340,000; AID 651724; in the data active means activity change below about -65%; inconclusive means mostly about -30% to -63%; further: on the % scale 0 is the no-effect control and ±100 the full control effect
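Steps: dispense buffer (Tris pH 8.0, NaCl 300 mM, TCEP 1 mM, BSA, Tween 20); add 5X protein mix (GST-E1A, His-CtBP, 125 nM each); pin 23 nL compound; 2 h at 37 °C, dark; add 5X beads (50 ug/mL); 1 h; read.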
* marks the source's active call; other numbers are inactive results; i = inactive; u = inconclusive; x = no result given; [ ] = another dose, or the depositor's remark. Rows were chosen to be rich in hits. Some 2.8% of all compounds tested hit in one or more screens of this group. Unless noted, the call rests on the fitted dose curve; in most records, active means well fitted curve in the direction sought with a large enough effect; inconclusive means small, poorly fitted or top-dose-only effect, or another doubt; inactive means no such curve, though single readings can be large; an effect the other way counts as inactive or inconclusive.

SMILES	ATXN viability	HepG2 tox	Six1-Eya2 blk	TGFb inhibitor	ATXN2 expr inh	CtBP-E1A blk
Clc1ccc(/C=C/c2nc3ccccc3[nH]2)cc1	u	11µM*	3	0%	u	8
COC1C=CC=C(C)C(=O)NC2=CC(=O)C(N)=C(CC(C)CC(OC)C(O)C(C)C=C(C)C1OC(N)=O)C2=O (configuration not stated)	u	-78%	3	-93%	0.24µM*	-14
CC(=O)C[C@H]1c2cc(F)cc(F)c2S(=O)(=O)N1C1CCN(Cc2ccccc2)CC1	x	3%	x	-20%	x	x
O=C(CSc1n[nH]c(-c2ccccc2)n1)Nc1ncccn1	i	5%	-7	-16%	-8%[11.3 µM]	2
C=CCNc1nc(NCc2cccc(OC)c2)c2sc(-c3ccccc3)cc2n1	u	11µM*	1	u	u	0
COc1cc(NC(=O)Nc2nc(C(N)C(C)C)cs2)cc(OC)c1OC (configuration not stated)	u	-11%	-21	-9%	-17%	-12
CN(C)CCCN(C(=O)CCOc1ccccc1)c1nc2c(F)cccc2s1	x	11µM*	-7	u	-32%	0
O=C(c1ccc(CS(=O)(=O)c2c(Cl)cccc2Cl)o1)N1CCN(c2ccccc2)CC1	i	-30%	x	-25%	u	x
FC(F)(F)c1cc(CCN2C(=S)NC[C@@H]2CC2CCCCC2)cc(C(F)(F)F)c1	20µM*	-30%	-1	14µM*	u	2
COc1ccc(-n2nc(C#N)c(Cl)cc2=O)cc1	x	18µM*	-23	16µM*	u	0
CC(C)CC(N)c1csc(Nc2ccc(C(=O)N(C)Cc3ccccc3)cn2)n1 (configuration not stated)	28µM*	-109%	u	u	28µM*	u
CCN1CCN(c2cc(C)c3cc(NC(=O)c4cc(Br)ccc4Cl)ccc3n2)CC1	x	10µM*	x	u	u	x
COc1cc(OC)c(NC2=C(c3ccc(C(F)(F)F)cc3)C(=O)c3ccccc32)cc1Cl	i	-8%	x	u	12%	x
CCCCOc1ccc(-c2cc(C(=O)NNC(=S)NCC)c3ccccc3n2)cc1	u	8.9µM*	-14	u	u	-15
NC[C@H]1O[C@H](O[C@H]2[C@H](O[C@@H]3O[C@H](CO)[C@@H](O)[C@H]3O)C(O)[C@H](N)C[C@@H]2N)[C@H](N)[C@@H](O)[C@@H]1O (some centres not stated)	i[11.3 µM]	x	x	x	-1%[11.3 µM]	x
O=C1C(=C(c2ccccc2)c2ccccc2)Nc2ccccc21	u	3%	-70*	-27%	-12%	u
COc1cc(-c2ccno2)ccc1S(=O)(=O)N1CCN(c2cccc(Cl)c2)CC1	u	-26%	x	u	9%	x
CCC1(O)CCCC2C3CCC4CC(=O)CCC4(C)C3C(=O)CC21C (configuration not stated)	i	-27%	-9	-7%	6%	4
C[N+](C)(CCCCCI)c1ccc(/C=C/c2nc3ccccc3s2)cc1	x	-40%	x	8.9µM*	x	x
O=C(Cn1c(-c2cccs2)cc2cc(Cl)ccc21)N1CCCCC1	u	-17%	x	0%	-8%	x
CC1C/C(=C/c2ccccn2)C(=O)/C(=C/c2ccccn2)C1 (configuration not stated)	x	-108%	-5	1.3µM*	u	-2
CCn1c(=O)n(CC)c2cc(N3CCCCC3)c(NC(=O)Nc3ccccc3C(F)(F)F)cc21	u	9%	x	u	u	x
CCOC(=O)c1ccc(NC(=O)c2nc[nH]c2C(=O)N[C@H](C)c2ccccc2)cc1	u	-40%	7	u	32µM*	x
O=C1N[C@@H](Cc2c[nH]c3ccccc23)COC(=O)[C@H](Cc2ccc(F)cc2)C/C=C\C[C@H]1CC(=O)N(CCO)Cc1ccccc1	u	-8%	-13	u	u	-19
Nc1nc(-c2nn(Cc3ccccc3F)c3ncccc23)nc(N)c1N1CCOCC1	x	x	x	x	-11%	x
SMILES	ATXN viability	HepG2 tox	Six1-Eya2 blk	TGFb inhibitor	ATXN2 expr inh	CtBP-E1A blk
CCc1ccc(CNC(=O)C2CCCN(c3nnc(C)c4c(C)n(-c5ccccc5)nc34)C2)cc1 (configuration not stated)	20µM*	-51%	-2	u	u	x
O=C(CN1C2=NCCN2c2ccccc21)c1ccc2c(c1)OCO2	16µM*	-8%	20	-25%	-34%	47
COc1ccc(N=c2nc(-c3ccccc3)n(-c3ccc(C)cc3)s2)cc1	x	-102%	x	4µM*	x	x
CC(C)CC(N)c1cn([C@@H](CCC(=O)O)C(=O)N2CCNCC2)nn1 (some centres not stated)	i	1%	1	-3%	0%	1
CCCCOc1ccc(Br)cc1CSC(=N)N	u	-101%	30	20µM*	u	20
Cc1ccc(SCC(=O)OCC(=O)N(CC(C)C)c2c(N)n(Cc3ccccc3)c(=O)[nH]c2=O)cc1C	i	-156%	12	18µM*	-19%	-3
CCN(CC)c1ccc(/C=N/N2CCN(c3ccccc3OC)CC2)cc1	i	-29%	-67*	7%	-33%	-21
On1c(-c2ccccc2)nc2ncccc21	i	-2%	22	5%	x	x
Cc1ccc(C(C[N+](=O)[O-])Sc2ccc(N)cc2)cc1 (configuration not stated)	u	13µM*	-5	11µM*	u	-1
CCCCC(=O)Nc1nnc(SCc2cc(=O)n3cc(C)ccc3n2)s1	x	8%	x	-2%	x	x
CCOc1ccc(NC(=S)NCc2ccc3[nH]c(C)cc3c2)cc1	u	-15%	-68*	u	x	x
CC(C)(C)n1nc(-c2ccc(F)cc2)c2c(N)ncnc21	i	10%	2	u	1%	2
COc1ccc(-c2nnc(NC(=O)c3ccc(S(=O)(=O)N4COCC4(C)C)cc3)o2)cc1	i	-1%	u	-2%	u	u
COCCN(C)C(=O)c1cnn(-c2ncc3c(n2)-c2ccccc2CCC3)c1C1CC1	i	x	x	x	x	x
CC(=O)NC(c1cccc(F)c1)c1nc(-c2cnn(C)c2)cs1 (configuration not stated)	i	5%	1	10%	0%	2
O=C(O)COc1ccccc1/C=N/NC(=O)c1cc(-c2ccc(Cl)cc2)nc2ccccc12	i	-12%	-80*	0%	-34%	-81*
CCCCCCn1c(=O)n2n(c1=O)[C@@H]1CN(S(=O)(=O)c3ccc(C)cc3)C[C@]1(O)[C@@H](OC(=O)NCc1ccccc1F)C2	x	7.9µM*	-3	13µM*	u	3
